From PubChem BioAssay (EPA / NIEHS)
“And” between values parts separate entries of the source, which are not always exact repeats. Equal entries are not always repeated. Some structures have more than one record in an assay (separate samples or runs), and their calls can disagree. The source made the active and inactive calls. Rule for the calls: active = hit-call score of the fitted dose curve at least 0.9, where 1 is the maximum; inactive = score below 0.9.

Assays:
[1] = ATG_NFI_CIS: Attagene CIS-FACTORIAL HepG2 Assay for human Nuclear Factor I (NFI) (AID 2282989); settings: HepG2 cis-regulatory reporter, NFI response element transcription; actives raise or lower the signal
Method in brief: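 After transient transfection of HepG2 with cis-promoter reporter constructs and 24 h dosing, RNA is reverse-transcribed, amplified, 6-FAM end-labelled and HpaI-digested before capillary analysis. Bidirectional curve fitting against DMSO.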

[2] = target: Myc proto-oncogene protein (Homo sapiens) (UniProt P01106); experiment: ATG_Myc_CIS: Attagene CIS-FACTORIAL HepG2 Assay for human Myelocytomatosis (Myc) Proto-Oncogene Transcription Factor (AID 2282990); settings: HepG2, Attagene cis-reporter transcription factor activity; actives raise or lower the signal
Sequence of Myc proto-oncogene protein (Homo sapiens) (P01106 whole entry, looked up, the tested form may be a part): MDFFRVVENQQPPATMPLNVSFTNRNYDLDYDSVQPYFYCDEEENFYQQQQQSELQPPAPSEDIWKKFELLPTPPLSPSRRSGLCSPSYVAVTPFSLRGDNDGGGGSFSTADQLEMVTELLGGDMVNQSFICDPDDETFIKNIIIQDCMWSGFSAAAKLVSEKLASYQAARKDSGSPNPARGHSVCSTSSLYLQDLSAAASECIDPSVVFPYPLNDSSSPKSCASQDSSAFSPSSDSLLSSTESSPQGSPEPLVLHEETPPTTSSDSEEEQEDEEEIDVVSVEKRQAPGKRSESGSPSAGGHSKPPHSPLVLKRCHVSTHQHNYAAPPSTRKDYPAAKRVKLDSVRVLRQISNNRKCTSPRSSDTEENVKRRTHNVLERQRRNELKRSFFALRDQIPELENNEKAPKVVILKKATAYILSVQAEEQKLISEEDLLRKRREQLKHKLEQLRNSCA
Method in brief: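 After 24 h chemical treatment of HepG2 cells carrying multiplexed cis-regulated reporter constructs, reporter transcripts quantified by RT-PCR and capillary electrophoresis of fluorescent fragments. Gain or loss fitted against DMSO baseline.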

[3] = ATG_NF_kB_CIS: Attagene CIS-FACTORIAL HepG2 Assay for human Nuclear Factor Kappa B (NF-kB) (AID 2282991); settings: HepG2 Attagene cis-factorial NF-kB reporter mRNA; actives raise or lower the signal
Method in brief: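 HepG2 cells transiently transfected with multiplexed cis-element reporter units measuring endogenous transcription factor activity; reporter mRNA read 24 h after dosing by RT-PCR, fluorescent labelling, HpaI digestion and capillary electrophoresis. Bidirectional fit against DMSO baseline.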

[4] = ATG_NRF2_ARE_CIS: Attagene CIS-FACTORIAL HepG2 Assay for human Nuclear Factor Erythroid 2 Related Factor 2 (NFR2) response to Antioxidant Response Elements (ARE) (AID 2282992); settings: HepG2 Attagene ARE/NRF2 reporter, transcription factor activity; actives raise or lower the signal
Method in brief: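 Transient MRTU transfection of HepG2; 24 h compound exposure; TriZol RNA, RT with oligo(dT), PCR, 6-FAM primer extension, HpaI cut, CE. Bidirectional fit vs DMSO.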

[5] = ATG_Oct_MLP_CIS: Attagene CIS-FACTORIAL HepG2 Assay for human Octamer-Binding Transcription Factor (Oct) (AID 2282993); settings: HepG2 Attagene cis-factorial Oct reporter, mRNA; actives raise or lower the signal
Method in brief: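 Cells of the HepG2 line express promoter-controlled reporter sequences whose mRNA levels, after 24 h treatment, are measured by RT-PCR and capillary electrophoresis. Increases and decreases are scored relative to DMSO.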

[6] = BSK_3C_TissueFactor: BioMAP Diversity Plus: 3C Assay for Tissue Factor Biomarker Activity (AID 2282997); settings: BioMAP 3C HUVEC, tissue factor biomarker readout; actives raise or lower the signal
Method in brief: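 ELISA read-out of Tissue Factor levels on human umbilical vein endothelium collected 24 h after chemical dosing. Gain or loss of signal was fitted relative to DMSO.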

[7] = BSK_3C_uPAR: BioMAP Diversity Plus: 3C Assay for Urokinase-type plasminogen activator receptor (uPAR) Biomarker Activity (AID 2282998); settings: BioMAP 3C HUVEC, uPAR biomarker ELISA; actives raise or lower the signal
Method in brief: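 Endothelial primary cells of human umbilical vein origin received test chemical; 24 h later uPAR was assayed by ELISA. Fitting was bidirectional, DMSO as negative control.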

[8] = BSK_3C_VCAM1: BioMAP Diversity Plus: 3C Assay for Vascular cell adhesion molecule 1 (VCAM1) Biomarker Activity (AID 2282999); settings: BioMAP 3C HUVEC, VCAM1 ELISA, cytokine-stimulated; actives raise or lower the signal
Method in brief: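 Endothelial cells from human umbilical vein are treated with test chemical. At 24 h, VCAM-1 is measured by ELISA, and responses in either direction are fitted relative to DMSO.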

[9] = BSK_4H_Eotaxin3: BioMAP Diversity Plus: 4H Assay for Eotaxin 3 Biomarker Activity (AID 2283000); settings: primary human endothelial cells (HUVEC); actives raise or lower the signal
Method in brief: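 Chemicals were added to human umbilical vein endothelium cultures, and Eotaxin-3 was quantified by ELISA at 24 h. Values were derived by bidirectional fitting with DMSO serving as negative control and activity baseline.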

[10] = target: Cellular tumor antigen p53 (Homo sapiens) (UniProt P04637); experiment: ATG_p53_CIS: Attagene CIS-FACTORIAL HepG2 Assay for human p53 Transcription Factor (AID 2282994); settings: HepG2 p53 cis-element reporter, Attagene mRNA; actives raise or lower the signal
Sequence of Cellular tumor antigen p53 (Homo sapiens) (P04637 whole entry, looked up): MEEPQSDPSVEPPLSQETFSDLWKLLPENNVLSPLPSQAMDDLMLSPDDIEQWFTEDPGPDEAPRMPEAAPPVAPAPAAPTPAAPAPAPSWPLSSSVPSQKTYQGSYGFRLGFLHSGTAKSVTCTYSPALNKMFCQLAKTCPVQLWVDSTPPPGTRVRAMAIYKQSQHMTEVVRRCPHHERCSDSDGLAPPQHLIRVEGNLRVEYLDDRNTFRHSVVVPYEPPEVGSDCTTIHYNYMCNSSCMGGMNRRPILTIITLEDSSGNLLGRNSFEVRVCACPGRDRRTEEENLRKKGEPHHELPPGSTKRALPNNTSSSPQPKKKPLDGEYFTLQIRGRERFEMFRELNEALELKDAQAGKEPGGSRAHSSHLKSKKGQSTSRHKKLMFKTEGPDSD
Method in brief: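 HepG2, transient MRTU transfection (cis promoter elements, endogenous TFs); 24 h dosing; RNA isolation, RT-PCR, 6-FAM primer extension, HpaI digest, CE fluorescence; bidirectional fit vs DMSO.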

Measured: AC50

O=C(O)c1ccccc1C(c1ccc(O)cc1)c1ccc(O)cc1
not listed: [10]
inactive: all other assays above

N#C[C@@H]1CC(F)(F)CN1C(=O)CNC1CC2CCC(C1)N2c1ncccn1 (some centres not stated)
inactive: all assays above

CCCCCCCC(=O)O
not listed: [3] | [9]
inactive: all other assays above

CN1CCC[C@H]1c1cccnc1
not listed: [3] | [9] | [10]
inactive: all other assays above

CC(C)(C)c1ccc(O)c(C(C)(C)C)c1
active: [6] 8.52 µM | [7] 9.34 µM | [8] 12.4 µM | [9] 12.1 µM
inactive: all other assays above

COCC(C)O (configuration not stated)
inactive: all assays above

CCCCOCCO
inactive: all assays above

COC(=O)CCCCC(=O)OC
not listed: [3]
inactive: all other assays above

ClC1=C(Cl)C(Cl)(Cl)C(Cl)=C1Cl
inactive: [2]
active: [1] 15.3 µM and 7.42 µM | [3] 8.6 µM and 5.05 µM | [4] 3.07 µM and 6.04 µM | [5] 13.4 µM and 6.26 µM | [10] 17.4 µM and 11.1 µM | [6] 5.07 µM | [7] 5.21 µM | [8] 5.82 µM

Nc1cccc2c(N)cccc12
active: [4] 46.6 µM
inactive: all other assays above

CCc1nn(C2CCCCC2)c2cc(C3(C#N)CCC(C(=O)O)CC3)ccc12 (configuration not stated)
active: [3] 24.9 µM | [7] 7.5 µM | [8] 4 µM | [9] 16.5 µM
inactive: all other assays above

CC[C@H](C)[C@@H](C(=O)O)n1sc2ccccc2c1=O
active: [4] 73.8 µM
not listed: [3] | [9]
inactive: all other assays above

CCCCC(CC)COC(=O)CCCCC(=O)OCc1ccccc1 (configuration not stated)
not listed: [3] | [9]
inactive: all other assays above

c1ccc2cc3c(ccc4ccccc43)cc2c1
active: [5] 1.21 µM and 7.63 µM
inactive: [1] | [2] | [5] | [10] | [6] | [7] | [8]

OC1CCCCC1
not listed: [3] | [9]
inactive: all other assays above

CC(=O)CC(C)(C)O
inactive: all assays above

CC(=O)NC1(c2cccc(F)c2)CCN(CC[C@@]2(c3ccc(Cl)c(Cl)c3)CN(c3ccccc3)C(=O)CO2)CC1
inactive: [6]
active: [1] 41.7 µM | [2] 61.5 µM | [3] 55 µM | [4] 9.13 µM | [5] 37.3 µM | [10] 18.4 µM | [7] 20.4 µM | [8] 24.2 µM | [9] 27.1 µM

CCCCCCC(=O)O
not listed: [3] | [9]
inactive: all other assays above
